KB-V1 MDR tox: qHTS assay for MDR1-selective chemotherapeutics: Primary screen using the drug-selected MDR subline cells KB-V1; KB-V1 MDR cells viability, CellTiter-Glo, 72 h; Potency, µM (titrated, usually from 46.1 µM), hits mostly cytotoxic; actives 3.4% (n = 400,000); further: potency means the concentration at half of the fitted maximal effect; on the % scale 0 is the no-effect control and ±100 the full control effect; nearly all actives have a fitted effect of over 60% in size
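Cytotoxicity via CellTiter-Glo luminescence after 72 h compound exposure at 37 degrees C. Cells: drug-selected KB-V1 line, DMEM phenol-red free plus 10% FBS. Compounds tested at multiple concentrations; normalized data fitted to concentration-effect curves.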
KB-3-1 cytotox: qHTS assay for MDR1-selective chemotherapeutics: Primary screen using the parental adenocarcinoma cell KB-3-1; KB-3-1 viability, CellTiter-Glo ATP luminescence, 72 h; Potency, µM (titrated, usually from 46.1 µM), usual class: cytotoxic; actives 1.4% (n = 400,000); further: potency means the concentration at half of the fitted maximal effect; on the % scale 0 is the no-effect control and ±100 the full control effect; nearly all actives have a fitted effect of over 60% in size
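Viability of parental KB-3-1 cells, measured by CellTiter-Glo luminescence, followed a 72 h incubation at 37 °C with pinned compounds in phenol-red-free DMEM containing 10% FBS.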
MCF10A rerep: A quantitative high throughput screen for small molecules that induce DNA re-replication in MCF 10a normal breast cells. MCF 10A DNA re-replication, Hoechst nuclear intensity, 48 h. Potency, µM (top dose mostly 46.1 µM), without a hit: top-dose activity, positive = re-replication, most hits filed as activators. actives 2.9% (n = 350,000). AID 624296, 2012; further: potency means the concentration at half of the fitted maximal effect; % of control where 0% means no effect; nearly all actives have a fitted effect of over 50% in size
hERG WT inh: qHTS for Inhibitors of KCHN2 3.1: Wildtype qHTS. AID 720551, 2013. activity change, % at 1.84 µM. Voltage-gated inwardly rectifying potassium channel KCNH2 (Homo sapiens), Q12809. U2OS, BacMam KCNH2, thallium flux FluxOr; stronger effect = lower value. actives 0.37% (n = 340,000);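 active means maximum activity change below -70%; inconclusive means maximum activity change between -70% and -50%; inactive means maximum activity change above -50%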; further: on the % scale 0 is the no-effect control and ±100 the full control effect
Target sequence (Q12809 whole entry, looked up): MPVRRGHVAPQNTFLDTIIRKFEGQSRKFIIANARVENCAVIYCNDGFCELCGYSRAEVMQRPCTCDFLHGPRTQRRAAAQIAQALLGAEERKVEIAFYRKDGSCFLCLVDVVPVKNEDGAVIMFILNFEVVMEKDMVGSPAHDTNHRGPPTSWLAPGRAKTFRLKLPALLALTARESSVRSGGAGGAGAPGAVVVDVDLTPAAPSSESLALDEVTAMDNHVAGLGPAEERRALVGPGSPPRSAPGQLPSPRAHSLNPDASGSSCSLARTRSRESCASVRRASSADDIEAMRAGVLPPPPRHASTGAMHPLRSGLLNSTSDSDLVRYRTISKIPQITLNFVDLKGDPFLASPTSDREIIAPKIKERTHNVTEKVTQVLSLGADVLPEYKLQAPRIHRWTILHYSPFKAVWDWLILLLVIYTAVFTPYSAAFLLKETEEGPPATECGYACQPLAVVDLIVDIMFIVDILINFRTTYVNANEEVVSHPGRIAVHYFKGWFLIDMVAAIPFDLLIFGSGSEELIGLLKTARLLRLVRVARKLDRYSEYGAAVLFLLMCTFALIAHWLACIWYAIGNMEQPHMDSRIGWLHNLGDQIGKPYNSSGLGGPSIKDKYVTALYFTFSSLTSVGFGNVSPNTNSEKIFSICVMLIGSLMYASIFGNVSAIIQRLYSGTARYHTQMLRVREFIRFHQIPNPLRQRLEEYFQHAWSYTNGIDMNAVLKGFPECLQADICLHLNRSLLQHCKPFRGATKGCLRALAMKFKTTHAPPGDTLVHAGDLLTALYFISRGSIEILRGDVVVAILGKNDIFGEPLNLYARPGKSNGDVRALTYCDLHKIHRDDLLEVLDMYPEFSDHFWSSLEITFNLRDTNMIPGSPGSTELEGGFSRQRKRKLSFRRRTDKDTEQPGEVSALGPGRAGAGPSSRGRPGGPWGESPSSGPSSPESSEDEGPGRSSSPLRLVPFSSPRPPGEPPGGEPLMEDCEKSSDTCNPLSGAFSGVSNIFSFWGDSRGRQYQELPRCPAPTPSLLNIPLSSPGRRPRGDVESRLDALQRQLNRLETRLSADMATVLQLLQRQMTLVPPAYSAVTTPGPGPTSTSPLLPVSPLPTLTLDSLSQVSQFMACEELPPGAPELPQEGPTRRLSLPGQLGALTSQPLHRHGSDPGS
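U2OS cells transduced with wild-type KCNH2 virus are loaded with FluxOr dye for 45 min, and thallium flux is measured in kinetic reads before and after stimulation buffer. Rate constants are normalized to DMSO controls.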
KCNH2 3.1 inh: qHTS for Inhibitors of KCHN2 3.1: Mutant qHTS; U2OS KCNH2 3.1, thallium flux FluxOr; stronger effect = lower value; activity change, % (tested at about 1.8 µM); actives 0.95% (n = 340,000); Potassium voltage-gated channel subfamily H member 2, brain isoform KCNH2 3.1 (human);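 active means maximum activity change below -70%; inconclusive means maximum activity change from -70% to -50%; inactive means maximum activity change above -50%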;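 further: thallium influx rate constant from kinetic fluorescence after stimulation buffer; on the % scale 0 is the no-effect control and ±100 the full control effect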
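U2OS cells transduced with KCNH2 3.1 mutant virus (1.77 x 10^8 /mL, 4 h), plated overnight at 37 C, loaded 45 min with FluxOr dye plus Red40 quencher. Thallium flux rate constant from kinetic reads after stimulation buffer, normalised to controls.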
SW480 rerep: A quantitative high throughput screen for small molecules that induce DNA re-replication in SW480 colon adenocarcinoma cells | actives 1.8% (n = 340,000) | Potency, µM (titrated, usually from 46.1 µM), for inactives: at the top dose re-replication activation, most hits filed as activators | SW480 DNA re-replication, Hoechst DNA content imaging, 48 h | AID 624297, 2012; further: potency means the concentration at half of the fitted maximal effect; % of control where 0% means no effect; nearly all actives have a fitted effect of over 55% in size
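SW480 cells exposed to compounds for 48 hr at 37 C, 5% CO2, then Hoechst-stained 40 min. Nuclear DNA content imaged by fluorescence scanning (405 nm excitation, 500-530 nm emission); re-replication scored as increased high-intensity nuclei.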
Numbers without * were called inactive; i = inactive; ? = inconclusive; / = no result given; ! = not confirmed by another sample; [ ] = remark or other dose. This is a sample that favours compounds with a hit; in the whole collection about 7.6% have one here. Unless noted, the call rests on the fitted dose curve; in most records, active means well fitted curve in the direction sought with a large enough effect; inconclusive means small, poorly fitted or top-dose-only effect, or another doubt; inactive means no such curve, though single readings can be large; an effect the other way counts as inactive or inconclusive.

SMILES	KB-V1 MDR tox	KB-3-1 cytotox	MCF10A rerep	hERG WT inh	KCNH2 3.1 inh	SW480 rerep
Cc1c2ccncc2c(C)c2c1[nH]c1ccccc12	9.2µM*	?	5.8µM*	9	28	7.3µM*
CC(C)(C)CC(C)(C)c1ccc(O)cc1	/	/	?	/	/	9%
CCOC(=O)C1(CCc2ccccc2)CCN(Cc2ccc3c(c2)OCCO3)CC1	?	?	7%	-43	-113*	-102%
O=C(/C=C/c1ccccc1)C1C(=O)c2ccccc2C1=O	3.7µM*	?	?	-2	9	-6%
CC(CCl)OC(C)CCl (stereo not given)	i	i	2%	1	5	?
O=C1NC(=O)N(c2ccccc2F)C(=O)/C1=C/c1cn(CC(=O)N2CCOCC2)c2ccccc12	i	i	21µM*	5	22	6%
C[C@]12CC[C@H]3[C@@H](CCC4=CC(=O)CC[C@@]43C)[C@@H]1CC[C@@H]2C(=O)CO	8.2µM*	?	?	0	-13	?
O=Cc1cn(Cc2ccc([N+](=O)[O-])cc2)c2ccccc12	?	6.5µM*	18µM*	27	0	?
O=C(O)c1c[nH]c2ccc(S(=O)(=O)N(CCCl)CCCl)cc12	i	i	0%	-6	-17	-1%
O=P(Oc1ccccc1)(Oc1ccccc1)C(Nc1ccccc1)c1ccccc1 (stereo not given)	13µM*	?	?	3	-70*	18%
Cc1cc(NC(=O)COC(=O)c2c(C)nn(Cc3ccccc3)c2Cl)no1	i	i	9%	3	14	1%
O=C(COc1ccccc1Cl)N1CCN(CCc2ccccn2)CC1	i	i	/	/	/	/
C=C1C(=O)O[C@@H]2C[C@@H](C)[C@H]3C=CC(=O)[C@]3(O)C[C@@H]12	i	i	?	-12	21	?
Cc1ccc(NC(=O)CCCn2c(=O)oc3ccccc32)c(O)c1	i	i	-34%	-8	20	-11%
Cc1cc(NC(=O)COC(=O)c2c(C)nn(Cc3ccccc3Cl)c2C)no1	i	i	?	17	-9	?
O=c1[nH]c2ccccc2n1C1CCN(C(c2cccc3ccccc23)c2nnnn2Cc2ccccc2)CC1 (stereo not given)	i	?	/	/	/	/
CC(C)Oc1cc(-n2c(=S)[nH]c3ccccc3c2=O)c(Cl)cc1Cl	23µM*	?	84%	-3	-17	9%
O=C1CC(N2CCN(c3ccccc3)CC2)C(=O)N1CCc1ccccc1 (stereo not given)	?	i	?	-4	3	-3%
CCc1ccc(N2C(=O)NC(=O)/C(=C\C=C\c3ccco3)C2=O)cc1	?	?	23µM*	-2	1	18µM*
Cn1cc(C(=O)c2ccccc2)c2ccccc21	i	i	16%	5	-2	1%
COc1cc2c(c(OC)c1OC)-c1ccc(O)cc1[C@@H](NC(C)=O)CC2	i	0.016µM*	?	14	-1	?
O=C(CCn1nc(-c2ccc(Cl)cc2)ccc1=O)N1CCC2(CC1)OCCO2	i	i	-2%	1	-11	-7%
CC(C)n1c(=O)c(C=Nc2cccc([N+](=O)[O-])c2)c(O)n(CCc2ccccc2)c1=O	i	i	23µM*	-20	-4	-3%
Cc1[nH]n(-c2ccccc2)c(=O)c1C(c1ccc([N+](=O)[O-])cc1)c1c(C)[nH]n(-c2ccccc2)c1=O	i	?	23µM*	-2	24	-11%
Cc1nn(-c2ccccc2)c2c1C(c1ccc3c(c1)OCO3)SCC(=O)N2 (stereo not given)	?	i	15µM*	11	14	24%
SMILES	KB-V1 MDR tox	KB-3-1 cytotox	MCF10A rerep	hERG WT inh	KCNH2 3.1 inh	SW480 rerep
O=C(c1ccc2c(c1)OCO2)N1CCC2(CC1)OCCO2	i	i	-1%	5	3	-11%
O=[N+]([O-])c1ccc(Sc2nc3ccccc3o2)c([N+](=O)[O-])c1	?	i	12µM*	3	-7	4.1µM*
CC(C)(C)OC(=O)c1c(N)n(Cc2ccco2)c2nc3ccccc3nc12	i	i	?	1	-2	?
O=c1oc2cccnc2n1CCS(=O)(=O)c1ccc(F)cc1	i	i	21µM*	4	17	?
COc1ccc(C[C@@H]2c3cc(O)c(OC)cc3CCN2C)cc1O	i	i	1%	/	/	-2%
O=C(Cc1ccccc1)N1CCN(Cc2ccc(Cl)cc2)CC1	i	i	19%	9	-9	-2%
CNC(=O)Oc1ccccc1C(=O)Nc1ccccc1	/	/	3%	/	/	1%
O=c1[nH]c(=S)n(Cc2ccc(F)cc2)c(O)c1C=NCCCn1ccnc1	i	i	27%	-37	-84*	-2%
Cc1ccc(C(=O)Nc2ccccc2)cc1S(=O)(=O)N1CCCC1	15µM*	?	/	/	/	/
CCCCC(CC)COP(=O)(OCC(CC)CCCC)OCC(CC)CCCC (stereo not given)	?	?	10%	7	4	?
CNS(=O)(=O)c1ccc(N=Cc2c(O)n(-c3cccc(C)c3)c(=O)[nH]c2=O)cc1	i	i	-17%	-16	10	-24%
COc1ccccc1-n1c(O)c(C=Nc2c(C)n(C)n(-c3ccccc3)c2=O)c(=O)[nH]c1=O	i	i	?	3	-20	23µM*
CCOC(=O)[C@]12Cc3cc(Cl)ccc3[C@H]1N(C(C)C)C(=O)c1ccccc12	5.2µM*	2.6µM*	/	/	/	/

Source: PubChem
